From ChEMBL document CHEMBL4513216, “Probing the Open Global Health Chemical Diversity Library for Multistage-Active Starting Points for Next-Generation Antimalarials” (ACS Infect Dis, 2020)
Out of some 69,000 compounds screened, about 8,600 (12%) showed an effect of 50% or more. Only a selection was taken, and strong results are over-represented in it overall.

The compounds below were run on Plasmodium berghei (assay: Screen against P. berghei liver stage (PbLuc), transformed with Luciferase, at 10uM). Details: tested at 10 uM.
Assay type: functional, HepG2

| Structure (SMILES) | INHIBITION [%] |
| --- | --- |
| c1nc2c(c(-c3ccsc3)n1)CCN(Cc1ccoc1)CC2 | 20.1 |
| O=C(C[S+]([O-])Cc1ccc(Cl)cc1Cl)N1CCc2sccc2C1 (stereo unspecified) | 21.8 |
| CN1CCN(C(=O)c2cc(-c3cccs3)cs2)CC1 | -11.4 |
| CNc1cc(-c2ccncc2)ncn1 | 24.8 |
| O=C(c1ccncc1F)N1C[C@@H]2CC[C@H]1CN(Cc1cccnc1)C2 | 22.7 |
| O=C(Cc1cccs1)N1Cc2nc(CN3CCCC3)oc2C1 | 30.5 |
| Cc1oc(-c2nc(C#N)c(NC3CC3)o2)cc1S(=O)(=O)N1CCCC1 | 25.8 |
| CCNC(=O)c1cc(OC)c2cc(F)cc(C)c2n1 | -8.41 |
| CNC(=O)NC(=O)CCSc1ccccc1C | 29.8 |
| CC(NCCN1CCN(C(=O)C2CCCC2)CC1)c1cnn(C)c1 (stereo unspecified) | 17.1 |
| CC(=O)N1CCCCC1c1nc2c(c(NC3CCCC3)n1)CN(C)CC2 (stereo unspecified) | 38.2 |
| Cc1noc(CN(Cc2cccs2)C2CCS(=O)(=O)C2)n1 (stereo unspecified) | 49.8 |
| CC(=O)c1c(F)cccc1NCC(O)C(C)(C)C (stereo unspecified) | 30.5 |
| CC(c1cccc(S(N)(=O)=O)c1)N(C)CCOC(C)(C)C (stereo unspecified) | -27.8 |
| CN(Cc1ccc2c(c1)OCCO2)Cc1nc2c(cnn2C)c(=O)[nH]1 | 59.4 |
| Cc1nc(C)n(CC2CCCN2Cc2nc3ccccc3o2)n1 (stereo unspecified) | 33.8 |
| CC(C)c1cnc(CN(C)C2CCN(CCS(C)(=O)=O)C2)o1 (stereo unspecified) | 38.5 |
| CCS(=O)(=O)Cc1nnnn1-c1ccccc1 | 61.1 |
| O=C(O)c1cccc2c(Br)cccc12 | 73.9 |
| CCNc1ccnc(CN2CCCC2C(=O)Nc2nccs2)c1 (stereo unspecified) | 85.1 |
| CCO[C@@H]1C[C@H]2CN(Cc3ccc(C)o3)CCN2C1 | -37.9 |
| CCOCC(=O)N1Cc2nccn2CC(CN(C)C)C1 (stereo unspecified) | -7.7 |
| Cc1ccc(-c2noc(Cn3nc(C(N)=O)ccc3=O)n2)cc1 | 28.2 |
| CCc1nnsc1C(=O)N(C)Cc1nnc2n1CCC2 | 22.9 |
| COc1cccc(C(=O)N2CCOC3(CCCN(C(C)=O)C3)C2)c1 (stereo unspecified) | 33.4 |
| CC(=O)N1CCCn2nc(CNS(=O)(=O)Cc3ccccc3)cc2C1 | -3.83 |

| Structure (SMILES) | INHIBITION [%] |
| --- | --- |
| O=C(Cc1ccsc1)N1CCC(c2noc(-c3ccncc3)n2)CC1 | -0.902 |
| Cc1cc(=O)n(C)cc1NC(=O)Cc1cccc(F)c1 | 25.1 |
| CC(NCc1cccc(C#N)c1)c1ccccn1 (stereo unspecified) | -21 |
| COc1cc(CN(C)C(=O)NCC(=O)NC(C)C)ccc1SC | 14.3 |
| O=C(CSc1nc2c(cnn2CCO)c(=O)[nH]1)NC1CCCCC1 | 39.2 |
| Cc1nnc(C(C)N2CCCN(Cc3ccc(C#N)cc3)CC2)o1 (stereo unspecified) | 24 |
| Cc1ccc(CN2CCc3c(CN(C)C)n[nH]c3C2)s1 | 13.7 |
| Cc1nc[nH]c1CN1CCn2nc(CN3Cc4ccccc4C3)cc2C1 | 22.8 |
| COCCNC(=O)c1cc(OC)ccc1Br | -85 |
| COCc1cccc(S(=O)(=O)NCc2cnn(C)c2C)c1 | -25.8 |
| CSc1ccc(C(=O)N2CCOCC2c2c(C)n[nH]c2C)o1 (stereo unspecified) | 57.45 |
| Cc1nc(C(=O)NC2CCN(CCOc3ccc(Br)cc3)CC2)cs1 | 85.4 |
| CN(Cc1nnc(C2CC2)n1C)C1CCN(Cc2nccn2C)C1 (stereo unspecified) | 21.6 |
| CC(Cn1ccnc1)NC(=O)N1CCCN(Cc2cccs2)CC1 (stereo unspecified) | 21.5 |
| CCC(CO)N(Cc1ccsc1)Cc1ccccc1C#N (stereo unspecified) | 37.6 |
| Cc1ncc2c(n1)CN(C(C(N)=O)c1ccc(F)cc1)CC2 (stereo unspecified) | 58.5 |
| CCNC(c1ccc(C(C)C)cc1)c1cccnc1 (stereo unspecified) | 8.64 |
| FC(F)(F)CN1CCC(CNc2nc3ccccc3o2)C1 (stereo unspecified) | 24.8 |
| O=C1N(c2cccnc2)CCC12CCCN(Cc1cccnc1)C2 (stereo unspecified) | -52.3 |
| Cc1cc(C(=O)CN2CCN(c3ncccn3)CC2)c(C)n1C(C)C | 26.4 |
| CNC(=O)C(NC(=O)c1ccn(C)c(=O)c1)c1ccccc1 (stereo unspecified) | -25.9 |
| COc1cc(OC)cc(N2CCC(NC(=O)c3cccn3C)CC2)c1 | 62.5 |
| CC(C)N1CCCC2(CCN(Cc3noc(C4CCCC4)n3)C2)C1=O (stereo unspecified) | 70.2 |
| CCN(CCOC)C(=O)c1ccc2c(c1)nc(N1CC[C@H](O)C1)n2C | 1.74 |
| CN1CC2(CCCN(c3cc(N4CCCCC4)ncn3)C2)OC1=O (stereo unspecified) | 60.1 |
| Cc1cc(N2CCC(NS(C)(=O)=O)CC2)nc(C(C)C)n1 | 49 |

| Structure (SMILES) | INHIBITION [%] |
| --- | --- |
| O=C(N1CCCC1)N1CCn2c(nnc2C2CCCN2)C1 (stereo unspecified) | 27.5 |
| O=C(CCc1ccccc1)N1CCCC(c2n[nH]c3nccnc23)C1 (stereo unspecified) | 32.8 |
| CCc1nnc(CNc2ccc(CC(=O)N3CCSCC3)cc2)o1 | 84.2 |
| Cc1ccc(C(=O)NS(C)(=O)=O)cc1S(C)(=O)=O | 1.79 |
| O=c1c2cccc(C(F)(F)F)c2ncn1CCN1CCNCC1 | -100 |
| Cc1ccc(C)c2c(C)c(C(=O)NCCCn3cnnc3)[nH]c12 | -56.7 |
| COc1ccccc1OC1CCN(c2nc(N)nc3[nH]cnc23)CC1 | -18.8 |
| COc1ccc(CC(=O)NC(CC(=O)O)c2ccc(F)cc2)cc1OC (stereo unspecified) | 29 |
| Cn1cncc1CNC1CC2(CCN(CC3CC3)CC2)c2ccccc21 (stereo unspecified) | 45.2 |
| N#Cc1ccc(CN2CC3(CCCCN3c3cccnc3)CC2=O)cc1 (stereo unspecified) | 57.1 |
| CCOCCCNCc1cc(O)c2cc(C)ccc2n1 | 0.672 |
| NC(=O)C1(CNC(=O)CCc2ccc(Cl)s2)CCOCC1 | 13.8 |
| O=C(NCc1ccc(Cl)cc1)C1=NOC2(CCNC2)C1 (stereo unspecified) | 1.71 |
| CS(=O)(=O)N1CCN(c2ccc3ccc(C(=O)NC4CC4)cn23)CC1 | 22.3 |
| O=c1cc(N2CCCC2)cnn1CCc1cccc(F)c1 | 52.6 |
| CN(C)c1ccc2c(c1)CN(C(=O)c1c[nH]cn1)C2c1cnco1 (stereo unspecified) | 76.3 |
| Cc1oc(-c2ccsc2)nc1CNCCn1cccn1 | 53.4 |
| N[C@@H]1CC[C@@H](Nc2nccc(CCC(F)(F)F)n2)C1 | 7.4 |
| COc1ccc(CNCC(O)c2cccc(O)c2)cc1Br (stereo unspecified) | 14.5 |
| O=C(CN(CC1CCC1)CC(F)(F)F)N1CCOCC1 | 22.6 |
| COCCN1CCC(NCc2ccc(F)cc2F)C1 (stereo unspecified) | 25.4 |
| Cc1ccc(CN(CCCn2ccnc2)Cc2cccs2)s1 | 82.1 |
| COc1ccc(OCc2cc(C(=O)N3CCC(O)CC3)n[nH]2)c(Cl)c1 | -3.75 |
| Cc1ccccc1-c1cc(C(=O)N2CCCC(n3ccnc3C)C2)[nH]n1 (stereo unspecified) | 66.7 |
| CCCN1CCC(NC(=O)c2ccnc(SCC)c2)CC1 | 49.7 |
| Cc1nc(-c2nnc[nH]2)sc1C(=O)N1CCCC1c1cccs1 (stereo unspecified) | -81.2 |

| Structure (SMILES) | INHIBITION [%] |
| --- | --- |
| Cc1ccc(NC2CCN(C(=O)CCCn3ccnc3C)CC2)nn1 | 8.64 |
| Cc1cc2c(=O)n3c(nc2s1)CCN(Cc1[nH]cnc1C)CC3 | 54.4 |
| N#Cc1cccc(OCCN2CCOC(Cn3cccn3)C2)c1 (stereo unspecified) | 0.411 |
| CCS(=O)(=O)N1CCc2ncnc(C)c2CC1 | 42.3 |
| CCN(CC)CCCNCc1cc2cccc(C)c2[nH]c1=O | -36.4 |
| CCCn1c(C)c(CC(=O)NCCNC(C)=O)c2c1CC(C)(C)CC2=O | -4.52 |
| CN(C)C(=O)[C@H]1C[C@H]2OCC[C@H]2N(CCOc2ccc(Cl)cc2)C1 | 1.48 |
| CNC(=O)COC1COC2(CCN(Cc3cccnc3)CC2)C1 (stereo unspecified) | 67.3 |
| COc1ccc(CNc2cc3[nH]c(O)nc3cc2C)cc1 | 29.1 |
| C=c1ccoc1=C1NN=C(CNCC2CCCN2c2cccnn2)O1 (stereo unspecified) | 18.5 |
| Cc1c(O)cccc1C(=O)N1CCCC2(C1)C(=O)N(C)c1ccccc12 (stereo unspecified) | 17.7 |
| N#Cc1ccc(NCc2cc3n(n2)CCCN(C(=O)C2CCC2)C3)nc1 | 14.6 |
| CCS(=O)(=O)N1CCCc2ccc(NC(=O)Cc3ccc(F)cc3)cc21 | 56.1 |
| O=C(Cc1ccc(F)cc1)N1CCCC(c2n[nH]c3nccnc23)C1 (stereo unspecified) | 23.2 |
| CCn1cc(C(=O)N(C)[C@@H]2CC[C@@H](N3CCCC3)[C@@H]2O)c(C)n1 | 12.335 |
| c1cnc2nc(N3CCCC3c3nnc4n3CCCCC4)ccc2n1 (stereo unspecified) | 58.7 |
| Cc1cccc(CO[C@@H]2CC[C@H]3[C@H]2OCCN3Cc2nccs2)n1 | -44.2 |
| CC(=O)N1CCCC1c1nccnc1Nc1ncccn1 (stereo unspecified) | -107 |
| Cc1cc(C)cc(NCCC(=O)NCc2cccnc2N(C)C)c1 | 23.7 |
| COc1c(CNCc2ccnc(N(C)C)c2)c(C(C)C)nn1C | 9.47 |
| Cc1cc(=O)n2nc(Oc3cccc(I)c3)sc2n1 | 35.7 |
| COC(=O)CSc1nnc(CCNC(=O)OC(C)(C)C)o1 | 52.5 |
| Cc1cc(C)n(CC2CN(Cc3ccccn3)CCO2)n1 (stereo unspecified) | 12.415 |
